Test results published in PubChem BioAssay AID2315 (National Center for Advancing Translational Sciences (NCATS), 2010).
Among all 290,000 compounds or so, about 27,000 (9.3%) were called active. The entries come from a sample that favours actives as a whole. Values without a mark were called inactive. No stated cut-off is given here; in the data, active means inhibition mostly above about 28% (no sharp cut-off); inactive means mostly below about 43%.

Test: A qHTS for Small Molecule Inhibitors of Shiga Toxin; further: 0% is about no effect
Conditions: Vero cells, Shiga toxin protein synthesis inhibition reporter; at 38.7 µM, hits give high values

SMILES | inhibition
CC(Sc1nnnn1C1CCCCC1)C(=O)O (stereo unspecified) | 3.3%
Cc1cc(=O)oc2c1ccc1ccccc12 | 17.1%
CC(OC(=O)c1ccc2ccccc2n1)C(=O)c1ccccc1 (stereo unspecified) | 86.7% (active)
COc1ccc(OCCCn2cccc2/C=C2/C(=N)N3OC(C)=CC3=NC2=O)cc1 | 47.7% (active)
Cc1cccc(NC(=O)CSc2nc3[nH]ncc3c(=O)[nH]2)c1 | -11.6%
COc1ccc(NC(=O)CCN2CCCC2)c(OC)c1 | -1.84%
COc1ccc(C(=O)N/N=c2\oc3ccccc3cc2C(N)=O)cc1 | 55.8%
O=C1c2ccccc2C(=O)C1c1ccccc1F | -16.3%
Nc1ccc(C(=O)Nc2ccccc2N)cc1 | 46.6%
NS(=O)(=O)c1ccc(CCNc2nc(C(F)(F)F)nc3ccccc23)cc1 | -9.53%
CC(=O)c1sc(NC(=O)C2=NN(c3ccccc3)C(=O)CC2)nc1C | 21.6%
COc1ccc(Cn2c(=S)[nH]c3cc(C(=O)NCCCN4CCOCC4)ccc3c2=O)cc1 | 18.7%
Cc1cccc(C(=O)OCC(=O)Nc2ccc(F)cc2)c1 | 27.4%
COc1ccc(C2CC(c3cccs3)=NN2C(=O)CCC(=O)O)cc1OC (stereo unspecified) | -4.61%
Cc1ccccc1OCC(=O)NNC(=O)c1cc(S(=O)(=O)N(C)C)ccc1N1CCCC1 | -3.25%
Cc1nc2cc(NC(=O)Nc3cccc(F)c3)ccc2n1C | 27.6% (active)
CCCCn1c(O)c(C(CC)=NCc2ccco2)c(=O)[nH]c1=O | -7.37%
O=S(=O)(NCCc1ccncc1)c1ccccc1 | -5.04%
O=C(Nc1ccccc1C(=O)O)c1ccc(N2C(=O)C3CC=CCC3C2=O)cc1 (stereo unspecified) | 21.8%
CCS(=O)(=O)Nc1ccc(C(=O)NCCSc2ccccc2)cc1 | 79.2% (active)
Cc1ccc(C)c(OCCC(=O)OCC(=O)N2CCN(c3ccccc3)CC2)c1 | -5.02%
Cc1cc(C)cc(OCC(=O)Nc2cc(NC(=O)COc3cc(C)cc(C)c3)cc(C(=O)O)c2)c1 | -3.47%
O=C(O)CSc1c2c(nc3cc(C(=O)Nc4cccc(C(F)(F)F)c4)ccc13)CCCC2 | -3.73%
COc1ccccc1N1CCN(C(=O)c2cc(=O)c3cc(C)cc(C)c3o2)CC1 | 3.39%

SMILES | inhibition
COc1ccc(OC)c(CCNC(=O)c2nn(C)c3c2CS(=O)(=O)c2ccccc2-3)c1 | -4.81%
COc1ccc(N2CCN(C(=O)CSc3nc4cc(OC)c(OC)cc4cc3C#N)CC2)cc1 | 18.6%
CNc1[nH]ncc1[N+](=O)[O-] | 120% (active)
CC(=O)N1CCOc2ccc(S(=O)(=O)N3CCN(c4cccc(C(F)(F)F)c4)CC3)cc21 | -3.75%
CCS(=O)(=O)n1nc(-c2ccc(OC)cc2)nc1SC | 63.1%
Cc1oc(-c2ccccc2F)nc1CS(=O)CC(=O)NCCN1CCCCC1C (stereo unspecified) | -8.05%
COc1ccc(C2CC(c3cccs3)=NN2C(=O)COC(=O)c2cc3ccccc3cc2O)cc1OC (stereo unspecified) | -13.7%
Cc1cccc(C(=O)N2CCCN(C(=O)c3cccc(C)c3)CC2)c1 | 19.1%
Cc1cccc(-c2noc(CCC(=O)NC3CCCC3)n2)c1 | 24.9%
CN(C(=O)C1CCN(c2ncnc3c2nc2n3CCCCC2)CC1)C1CCCCC1 | -2.24%
COc1ccc(C(=O)NC2CC(C)(C)Cc3c2cnn3-c2ccccc2)c(OC)c1 (stereo unspecified) | -3.27%
COC(=O)c1ccc2c(C(C)(C)O)c(C(C)(C)O)[nH]c2c1 | 25.7% (active)
O=C1CCC(=O)N(c2ccccc2)N1 | -5.13%
COc1ccc(N2CCN(C3CC(=O)N(c4ccc5c(c4)OCCO5)C3=O)CC2)cc1 (stereo unspecified) | -9.64%
COc1ccc(N2CC(C(=O)NCCS(=O)(=O)N3CCN(c4ccccc4)CC3)CC2=O)cc1 (stereo unspecified) | -3.67%
CCn1cc(/C=C(\NC(=O)c2cc(OC)c(OC)c(OC)c2)C(=O)N2CCN(C)CC2)c2ccccc21 | -5.81%
COc1ccc(N(Cc2ccc(N(C)C)cc2)C(=O)c2ccc(S(C)(=O)=O)cc2)cc1 | -10.5%
COc1ccc2nc(Nc3nc(-c4ccncc4)cs3)sc2c1 | 53%
Cc1ccc(CN2CCCOCCS2(=O)=O)cc1 | -6.69%
CCOC(=O)N1CCN(C(=O)COCc2cc(-c3ccc4c(c3)OCO4)on2)CC1 | -7.65%
COc1ccc(C(=O)Nc2ccccc2C(=O)N2CCN(c3ccccc3)CC2)cc1 | -6.97%
COc1ccc(C23NCCN2C(=O)c2ccccc23)cc1 (stereo unspecified) | -8.39%
S=C(Nc1ccc2c(c1)OCO2)N1CCCC1 | 87.4% (active)
COC(=O)/C=C\C(=O)Nc1cccc([N+](=O)[O-])c1 | 26.5%

SMILES | inhibition
O=C(CSc1nnc(-c2ccc([N+](=O)[O-])cc2)o1)Nc1ccccn1 | 88.1% (active)
Cc1cccc(C(=O)N2CCc3c([nH]c4ccccc34)C2CC(C)C)n1 (stereo unspecified) | 52.7% (active)
COc1ccccc1C(=O)Nc1ccnn1C1CCN(Cc2cnn(C)c2)CC1 | 14.1%
Cc1nn(Cc2ccccc2)c(C)c1NS(=O)(=O)c1ccccc1 | -5.63%
O=C(c1ccc(Cl)c(S(=O)(=O)N2CCCCC2)c1)N1CCCCCC1 | -21.7%
CC(C)Cc1nnc(NC(=O)CCc2ccccc2)s1 | 7.6%
O=C(O)c1ccc(/C=N/NC(=O)c2ccc(Br)cc2)cc1 | 17.5%
O=C(CCN1C(=O)c2ccccc2C1=O)NCCCn1ccnc1 | -4.06%
O=C1NC(c2ccncc2)Nc2sc3c(c21)CCCC3 (stereo unspecified) | 64.1% (active)
O=C(c1cccc(C(=O)N2CCN(c3ccc(F)cc3)CC2)c1)N1CCN(c2ccc(F)cc2)CC1 | -8.51%
CC(=O)OCc1cc2cc(C)ccc2[nH]c1=O | -8.28%
COC(=O)C(C)Oc1ccc2c(c1)O/C(=C\c1cccc(Br)c1)C2=O (stereo unspecified) | -4.67%
COc1ccc(/C=N/NS(=O)(=O)c2ccc(NC(C)=O)cc2)cc1 | 24.7%
Cn1cc(Cl)c(C(=O)NNC(=S)Nc2cccc(Cl)c2)n1 | 49.5% (active)
COc1ccccc1N1CC(C(=O)Nc2nnc(SCC(=O)NC(C)C)s2)CC1=O (stereo unspecified) | 4.29%
COC1=C/C(=C/c2c(N)n3nc(CC(=O)N4CCOCC4)sc3nc2=O)C=CC1=O | -2.63%
Cc1nn2c(c1-c1ccccc1)N=C(c1ccco1)CC2c1ccccc1 (stereo unspecified) | 103% (active)
N=c1c2c(-c3ccccc3)c(-c3ccccc3)n(Cc3ccccc3)c2ncn1CCCO | -13.5%
CN(C)c1ccc(/C=C/C(=O)c2ccc(O)cc2)cc1[N+](=O)[O-] | 48.8% (active)
O=C1CCC(C(=O)N2CCC(O)(c3ccccc3)CC2)CN1CCc1ccccc1 (stereo unspecified) | -9.01%
COc1ccc(S(=O)(=O)NNC(=O)Nc2ccc(C)cc2)c(OC)c1 | -5.98%
Cc1ccccc1CSc1nnc(Cn2c(=O)sc3ccccc32)n1C | -3.34%
OCCN1CCN(c2nnc(-c3ccccc3)c3ccccc23)CC1 | -4.9%
Cc1ccc(S(=O)(=O)N(C)CC(=O)OCC(=O)Nc2ccccc2)cc1 | 10.4%

SMILES | inhibition
COc1ccc(C(=O)C2CCCN(S(=O)(=O)c3cccc(C)c3)C2)c(C)c1 (stereo unspecified) | -2.5%
O=C(Nc1cccc(F)c1)NC1CCCCCCC1 | 159% (active)
CCOC(=O)N1CCN(S(=O)(=O)c2ccc(OC)cc2)CC1 | -26%
COC(=O)c1nc(NC(=O)c2ccc(C(C)(C)C)cc2)n[nH]1 | 10.9%
Cc1cc(C)c(SCCc2ccncc2)c(C)c1 | -4.14%
CCOc1ccc(CCNC(=O)Nc2ccccc2)cc1OCC | 7.13%
NC(=O)c1cc(S(=O)(=O)NCCCc2ccco2)cs1 | 19.4%
O=C(CSc1ccc(-c2cccs2)nn1)Nc1ccccc1F | 32.3%
CC(=O)Oc1cc2c(C(=O)NCCN3CCOCC3)c(C)oc2c2ccccc12 | 44.7% (active)
O=S(=O)(/C=C/c1ccccc1)N1CCNCC1 | -7.81%
O=C(Nc1ncc2c(n1)CC(c1ccco1)CC2=O)c1ccc(Cl)cc1 (stereo unspecified) | 1.6%
COc1ccc(OCc2cc(C(=O)NCC3(C)COC3)no2)c(Cl)c1 | 75.4% (active)
CCOc1ccc(C(=O)NC(=S)Nc2ccc(NC(=O)C(C)C)cc2)cc1[N+](=O)[O-] | -4.8%
O=C(CS(=O)(=O)Cc1ccccc1)NCC1CCCO1 (stereo unspecified) | -4.38%
CCSc1nc2sc3c(c2c(=O)[nH]1)CC(C)(C)OC3 | 4.12%
CCCC1=Nc2cc(C(=O)NCCN3CCCC3)ccc2Sc2ccccc21 | -5.59%
Cc1nc([N+](=O)[O-])cn1CC(=O)Nc1ccc(Cl)cc1 | -12.3%
O=C(CSc1nc(Nc2ccccc2)nc(N2CCOCC2)n1)Nc1cc(Cl)ccc1O | -4.02%
Cc1c(Cl)cccc1NC(=O)[C@@]1(CC(=O)O)CC(/C=C/c2ccccc2)=NO1 | 4.14%
Cc1ccc2nc(N(CCN(C)C)C(=O)C3=COCCO3)sc2c1 | 6.59%
O=C(CN1C(=O)COc2ccc(Cl)cc21)Nc1ccc(N2CCOCC2)cc1 | -16.6%
Brc1ccccc1CN1CCC(Cc2ccccc2)CC1 | 14.5%
CC1CCN(c2c(NCc3ccc(C(=O)NCc4ccccc4)cc3)c(=O)c2=O)CC1 | -6.77%
S=C(Nc1cccnc1)Nc1ccccn1 | -1.64%
